High-throughput results as filed in PubChem BioAssay.
JMJD2A Tudor inh: JMJD2A Tudor domain (human) inhibition. AID 504339. AlphaScreen JMJD2A-Tudor / H3K4me3 peptide binding. O75164. 390,000 tested, 4.4% active. Potency, µM (series often up to 114 µM), for inactives: at the top dose activity change, negative = inhibition, usual class: inhibitors; also: % is scaled to controls: 0 for no effect and ±100 for the full control effect; nearly all actives have a fitted effect of over 50% in size
BAZ2B block: inhibitors of human BAZ2B bromodomain; Q9UIF8; AlphaScreen BAZ2B-H3K14Ac peptide displacement; Potency, µM (top dose mostly 114 µM), for inactives: top-dose activity change, negative = inhibition, most hits filed as inhibitors; 360,000 tested, 4.4% active; AID 504333; also: % is scaled to controls: 0 for no effect and ±100 for the full control effect; nearly all actives have a fitted effect of over 60% in size
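In this displacement format the biotinylated H3(5-23) peptide acetylated at Lys14 serves as ligand at 50 nM, with BAZ2B at 50 nM in PBS pH 7.4 containing 0.01% Tween-20. Donor and acceptor beads are 10 ug/mL final.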
G9a inh: G9a (human) methyltransferase inhibition | Potency, µM (top dose mostly 102 µM), for inactives: at the top dose activity, negative = inhibition, hits mostly inhibitors | 350,000 tested, 8.8% active | Q96KQ7 | G9a H3K9 monomethylation, AlphaScreen, 2 h | AID 504332; also: % is scaled to controls: 0 for no effect and ±100 for the full control effect; nearly all actives have a fitted effect of over 75% in size
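G9a (20 nM) preincubated 15 min RT with compounds, then 500 nM biotinylated H3K9 peptide and 20 uM SAM added; 2 h RT reaction. Monomethyl-H3K9 product detected by AlphaScreen with anti-H3K9me1 antibody, streptavidin donor and anti-rabbit IgG acceptor beads.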
L3MBTL1 block: inhibitors of human L3MBTL1; Q9Y468; AlphaScreen L3MBTL1–H3K9me1 peptide binding; Potency, µM (doses to about 57.1 µM), for the others: top-dose activity, negative = inhibition, actives largely listed as inhibitors; 230,000 tested, 0.66% active; also: % is scaled to controls: 0 for no effect and ±100 for the full control effect; nearly all actives have a fitted effect of over 60% in size
Target sequence (Q9Y468 whole entry, looked up): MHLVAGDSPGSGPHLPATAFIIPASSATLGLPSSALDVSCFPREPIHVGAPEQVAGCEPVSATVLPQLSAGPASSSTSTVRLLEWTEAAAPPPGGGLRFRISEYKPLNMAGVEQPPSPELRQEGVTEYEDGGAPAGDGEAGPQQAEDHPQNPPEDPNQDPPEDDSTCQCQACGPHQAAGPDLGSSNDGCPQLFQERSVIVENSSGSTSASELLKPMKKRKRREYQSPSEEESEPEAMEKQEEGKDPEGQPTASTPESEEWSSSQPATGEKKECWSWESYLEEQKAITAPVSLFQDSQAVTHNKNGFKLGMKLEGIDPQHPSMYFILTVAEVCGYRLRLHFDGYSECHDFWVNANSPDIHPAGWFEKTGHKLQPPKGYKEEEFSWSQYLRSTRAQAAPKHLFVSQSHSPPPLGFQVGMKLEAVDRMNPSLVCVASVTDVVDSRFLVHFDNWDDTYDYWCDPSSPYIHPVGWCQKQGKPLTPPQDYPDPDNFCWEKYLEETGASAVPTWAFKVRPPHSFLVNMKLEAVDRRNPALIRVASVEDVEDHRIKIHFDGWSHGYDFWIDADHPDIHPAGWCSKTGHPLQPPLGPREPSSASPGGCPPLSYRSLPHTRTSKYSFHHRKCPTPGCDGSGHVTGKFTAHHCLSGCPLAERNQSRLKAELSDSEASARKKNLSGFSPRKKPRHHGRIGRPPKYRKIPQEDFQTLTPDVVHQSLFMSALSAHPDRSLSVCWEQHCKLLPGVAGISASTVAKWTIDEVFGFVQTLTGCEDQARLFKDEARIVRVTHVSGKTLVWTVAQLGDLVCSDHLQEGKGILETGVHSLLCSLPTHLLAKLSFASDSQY
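L3MBTL1 50 nM + b-AHA-H3(1-15)K9me1 75 nM, 30 min RT; compound added, 30 min RT; streptavidin donor/Ni-chelate acceptor beads 10 ug/mL each final, 30 min RT dark; AlphaScreen read.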
Sfp inh: inhibitors of Bacillus subtilis Sfp phosphopantetheinyl transferase | Q9F4F7 | Biochemical Sfp PPTase activity, qHTS | 310,000 tested, 3.5% active | Potency, µM, for the others: largest response in the series, negative = inhibition, usual class: inhibitors;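 also: the enzyme is Sfp with the accession as filed and its product quenches rhodamine fluorescence; 0% = enzyme reaction without inhibitor and -100% = no enzyme wells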
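Fluorescence-quenching assay with 15 nM Sfp, 5 uM rhodamine-CoA and 12.5 uM BHQ-2-labelled ybbR peptide in pH 7.6 Hepes/MgCl2 buffer. Enzyme was pre-incubated with compound for 15 min at room temperature. Rate was taken from the 30-min fluorescence change (525/598 nm).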
HP1b chromo inh: inhibitors of HP1-beta chromodomain binding to methylated histone tails | AlphaScreen HP1-beta / biotin-H3K9me3 peptide binding | 390,000 tested, 0.56% active | Potency, µM (doses to about 114 µM), for the others: at the highest dose activity change, negative = inhibition, hits mostly inhibitors; also: nearly all actives have a fitted effect of over 70% in size
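Compound inhibition of the preformed complex between 50 nM HP1-beta and 50 nM biotinylated H3K9me3 peptide was read by AlphaScreen. Buffer was PBS pH 7.4 with 0.01% Tween-20. Incubations ran 30 min at room temperature, with 10 ug/mL donor/acceptor beads.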
An asterisk follows results filed as active; ? = inconclusive; . = no result given; ! = not confirmed by another sample; [ ] = remark or other dose. Compounds with a hit are over-represented: about 12% of the library has one in this group of screens. Calls follow the shape of the dose curve; as a rule, active = well fitted curve in the direction sought with a large enough effect; inconclusive = small, poorly fitted or top-dose-only effect, or another doubt; inactive = no such curve, though single readings can be large; an effect the other way counts as inactive or inconclusive. Potency is read from the fitted curve at half-maximal effect.

SMILES	JMJD2A Tudor inh	BAZ2B block	G9a inh	L3MBTL1 block	Sfp inh	HP1b chromo inh
Cc1cccc(-c2nnc(C3CCN(S(=O)(=O)c4cccc(Cl)c4)CC3)o2)c1	-29%	-13%	3.2µM*	.	.	-6%
CCCCNc1nc(C)nc2c1nc(-c1ccccc1)n2CC(C)(C)CN(C)C	.	.	.	.	2%	.
Cc1nc2c(C(=O)NC(C)c3ccccc3)cnn2c(C)c1Cc1ccccc1 (stereo not given)	-11%	7%	7%[59 µM]	.	.	23%
O=C(Cc1ccc(Cl)cc1)Nc1ccncc1	-11%	-18%	4%	1%	13%	21%
CCC(=O)Nc1ccc(NC(=O)CSc2nnc(-c3ccco3)n2C)cc1	-8%	-16%	20%	.	11%	16%
c1ccc2c(CCc3ccncc3)cccc2c1	3%	.	.	.	.	74%
COc1ccccc1CNc1nc(-c2ccccc2OC)nc2ccccc12	.	.	-4%[0.501 µM]	.	-20%	.
COc1ncc2nc(-c3cn(C)c4ccccc34)c(=O)n(C[C@H]3CCCO3)c2n1	.	.	18%[0.501 µM]	.	20%	.
Cc1ccc(Sc2ncccc2O)cc1	-5%	.	.	.	.	25%
Cc1[nH]c2ccc(C(=O)Nc3ccc(F)cc3)cc2c1C	?	?	-32%[59 µM]	.	.	1%
Cc1ccc(NC(=O)CN(C)C(=O)c2cc(S(=O)(=O)N(C)C)ccc2N2CCCC2)cc1	-19%	12%	-30%	4%	.	0%
O=C(Cn1ncc(Cl)c(Cl)c1=O)Nc1ccc2c(c1)OCO2	-19%	-20%	?	4%	.	28%
CC(C)c1ccc(N(CC(=O)NCc2ccco2)C(=O)CCC(=O)Nc2ccccn2)cc1	-3%	-2%	25µM*	.	12%	31%
CN(C(=O)c1cccnc1)c1nnc(-c2cnccn2)s1	-4%	8%	-6%[2.33 µM]	-3%	14%	12%
COc1ccc(N2C(=O)[C@@H]3[C@H](C2=O)[C@H]2c4ccccc4C=CN2[C@@H]3C(C)=O)cc1	?	?	8.9µM*	-6%	-16%	-14%
O=C(COC(=O)c1cc(=O)[nH]c2ccccc12)Nc1ccc(F)cc1	-2%	.	.	2%	.	29%
CC(=O)NCCc1nc2ccccc2n1Cc1cc(C)ccc1C	-20%	-16%	.	.	7%	-10%
CCc1nnc(NC(=O)CSc2nc3c([nH]c4ccccc43)c(=O)n2-c2ccc(Cl)cc2)s1	-7%	-1%	18%[59 µM]	.	.	16%[57 µM]
CCCCn1c(N)c(N(CCOC)C(=O)CN2C(=O)c3ccccc3C2=O)c(=O)[nH]c1=O	-18%	-15%	16%	.	6%	24%
CC(=O)N1[C@H](C)C=C[C@]1(Cc1ccccc1)C(=O)NCc1ccc(C)o1	.	.	.	.	22µM*	.
COc1ccc(NS(=O)(=O)c2cccc(-c3n[nH]c(=S)n3Cc3ccccc3)c2)cc1	-32%	?	7.1µM*	-19%	-14%	4%
Cc1c(C)c2cc(Cl)c(OCc3nn[nH]n3)cc2oc1=O	-32%	?	?	-10%	79µM*	13%
Cc1ccc2nc(NC(=O)CSc3nnc(C)c(=O)n3N)sc2c1	-11%	-2%	2%[59 µM]	6%	9%	23%
COc1cc(C2C(C(C)=O)=C(O)C(=O)N2CCc2ccc(OC)c(OC)c2)ccc1O (stereo not given)	-13%	?	-36%[59 µM]	1%	-15%	16%
O=C(CSc1nnc(-c2ccncc2)s1)Nc1ccc(Cl)c(C(=O)O)c1	-18%	?	50µM*	.	11%	-2%
SMILES	JMJD2A Tudor inh	BAZ2B block	G9a inh	L3MBTL1 block	Sfp inh	HP1b chromo inh
C#CCOCCOCCOCCNc1nc(N2CCN(C(=O)CCCCCCCCCCNC(=O)[C@H](CO)n3cc(CCCSC)nn3)CC2)nc(N2CCN(C(=O)CCCCCCCCCCNC(=O)[C@H](CCCN=C(N)N)n3cc(C[C@@H](C)CC)nn3)CC2)n1	79µM*	?	9%[2.33 µM]	3%	.	-31%
CCCCNC(=O)/C=C/c1cccs1	10%[57.1 µM]	5%	19%[59 µM]	5%	13%	-10%
CC1(C)Cc2c(c(N3CCOCC3)nc3sc(C(=O)Nc4ccc(Cl)cc4)c(N)c23)CO1	-33%	3%	10µM*!	.	32µM*	-18%
Cc1ccc(C(=O)COC(=O)CN2C(=O)C3C4CCC(C4)C3C2=O)cc1C (stereo not given)	-5%	-31%	14%	.	6%	40%
O=C(Nc1ccc2c(c1)CCC2)c1cc(S(=O)(=O)Nc2ccc(F)cc2)c(Cl)cc1Cl	?	-7%	10µM*	-10%	14%	-4%
COc1cccc(Nc2nc(-c3sc(NC(=O)CC(C)C)nc3C)cs2)c1	?	?	?	-4%	14%	-4%
C/C=C/C=N/Nc1nc(C)cc(=O)[nH]1	1.6µM*	50µM*	3.5µM*	10%	?	22%
O=C(Nc1ccccc1NC(=O)c1csnn1)c1csnn1	-9%	-10%	.	23%	?	34%
CCOc1ccc(NC(=O)c2c(NC(=O)CNCCN3CCOCC3)sc3c2CCC3)cc1	79µM*	45µM*	40µM*	.	4%	3%
O=C(Cn1nc2ccccc2n1)N/N=C/c1cc([N+](=O)[O-])ccc1O	?	11µM*	?	7.9µM*	7%	-9%
Cc1cc2[nH]c3c(c[n+](C)c4ccccc34)c2cc1C	-7%	?	18µM*	10%	-23%	22%
CN(C)c1c(-c2ccccc2)cc(-c2ccccc2)[nH]c1=O	.	-8%	35µM*	.	-19%	.
CCN1C2=C(C(=O)CCC2)C(c2ccc(O)cc2)C2=C1CCCC2=O	-1%	5%	20µM*	6%	12%	27%
COc1ccc(NS(=O)(=O)c2ccc3[nH]c4c(c3c2)CCCC4)cc1Cl	?	?	-51%[59 µM]	.	.	-3%
CC(/C=C1\SC(=S)N(CCC(=O)Nc2ccc(O)cc2)C1=O)=C\c1ccccc1	?	-35%	-13%	.	5%	-11%
COc1ccc(S(=O)(=O)N2CCC(N3CCN(Cc4ccccc4)C(=O)C3=O)CC2)cc1	79µM*	0%	-3%[59 µM]	.	.	20%
COc1cccc(/C=C/C(=O)c2ccc(NC3=NCCCS3)cc2)c1	?	?	45µM*	-2%	-13%	-9%
O=c1[nH]n2c(=O)c3c([nH]c2c1N=Nc1cccc(Cl)c1)CCC3	4µM*	35µM*	?	3.5µM*	?	?
COc1ccc2oc(C(=O)OCC(=O)Nc3ccc(NC(C)=O)cc3)c(C)c2c1	-20%	1%	-6%[0.501 µM]	-12%	.	-1%
O=C(O)c1cc(-c2cccnc2)nn1-c1ccccn1	-9%	?	28µM*	2%	17%	36%
